Measured values taken from PubChem BioAssay AID2650 (Broad Institute, 2010).
In all, about 320,000 compounds went through this assay and about 320 (0.1%) were called active. The full list was thinned out, with actives kept by preference. A number with no mark means an inactive call.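 Rule for the calls: active = more than half of replicates show inhibition above 20%; inconclusive = some but at most half of replicates above 20% inhibition; inactive = no replicate shows inhibition above 20%.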 Non-standard residues stand in square brackets, D forms with d. Residues, ends and D or L forms follow the SMILES beside them. ξ: configuration not given here. ξM = CSCCC(N)C(=O)O

What follows are compounds tested against Glycogen synthase kinase-3 alpha (Homo sapiens) (UniProt P49840) (assay: blockers of GSK3A enzyme activity – biochemical, luminescence, cell-free homogeneous, HTS, primary screen (AID 2650;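 note: GST-tagged GSK-3 alpha with peptide substrate and 25 µM ATP; 0% = DMSO neutral wells and 100% = GW8510 positive control wells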)). Conditions: GSK-3 alpha kinase, ADP-Glo luminescence, 60 min; at 10 µM; hits give high values.
Glycogen synthase kinase-3 alpha (Homo sapiens), sequence (P49840 whole entry, looked up): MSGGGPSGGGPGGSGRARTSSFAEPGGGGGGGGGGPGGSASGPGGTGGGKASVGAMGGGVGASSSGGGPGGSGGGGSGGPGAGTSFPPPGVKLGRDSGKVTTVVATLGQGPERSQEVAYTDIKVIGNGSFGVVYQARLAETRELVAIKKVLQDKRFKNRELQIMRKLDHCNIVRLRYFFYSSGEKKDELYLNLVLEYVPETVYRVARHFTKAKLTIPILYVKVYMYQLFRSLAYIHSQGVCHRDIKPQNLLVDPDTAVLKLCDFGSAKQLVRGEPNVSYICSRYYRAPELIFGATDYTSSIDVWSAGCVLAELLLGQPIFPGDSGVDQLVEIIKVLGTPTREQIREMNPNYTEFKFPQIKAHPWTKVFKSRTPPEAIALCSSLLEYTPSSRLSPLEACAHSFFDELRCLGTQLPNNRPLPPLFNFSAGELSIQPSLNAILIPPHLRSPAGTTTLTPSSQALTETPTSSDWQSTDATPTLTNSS

| Structure (SMILES) | inhibition |
| --- | --- |
| O=C(CN(C(=O)c1csnn1)c1cccc(F)c1)NCc1ccc(F)cc1 | 0.738% |
| COc1ccc(S(=O)(=O)N2CCN(C(C)C(=O)Nc3ccc(C(C)C)cc3)CC2)cc1 (stereo not given) | 1.33% |
| Nc1nonc1-n1nnc(C(=O)N/N=C/c2ccccc2O)c1CN1CCCC1 | 49.8% |
| CCn1c(SC(C)C(=O)Nc2ccc(N3CCOCC3)cc2)nnc1-c1ccco1 (stereo not given) | -7.92% |
| CN(C)C(=O)CCC(=O)N1CCCCC1C(=O)Nc1ccc(Oc2ccccc2F)cc1 (stereo not given) | -0.0266% |
| COC(=O)CNC(=O)C(CCSC)NC(C)=O (stereo not given) (Ac-[ξM]-Gly-OMe) | -4.49% |
| CS(=O)(=O)N(CC(=O)NC1CCCC1)Cc1ccc(F)cc1 | 10.3% |
| Cc1cccc2sc(N(CCCN(C)C)C(=O)CCS(=O)(=O)c3ccccc3)nc12 | 1.84% |
| Brc1ccccc1CN1CCC(Cc2ccccc2)CC1 | -0.57% |
| O=C(Nc1ccc(Cl)c(Cl)c1)N1CC=C(c2ccccc2)CC1 | -0.494% |
| COc1ccc(N(C)C(=O)CCS(=O)(=O)c2cccc3nsnc23)cc1 | -0.848% |
| COc1ccccc1NC(=O)CSc1nnc(CNC(=O)c2ccccc2F)o1 | -1.79% |
| CCNc1nc(N)nc(Oc2ccc(OCC)nn2)n1 | 3.16% |
| Cn1c(=O)c2[nH]c(NCC3CCCO3)nc2n(-c2ccccc2)c1=O (stereo not given) | 53.4% (active) |
| COc1ccc(S(=O)(=O)N(C)C[C@H]2Oc3c(NC(=O)Nc4ccc5c(c4)OCO5)cccc3C(=O)N([C@H](C)CO)C[C@@H]2C)cc1 | -2.73% |
| CCN(CC)CCCNC(=O)CCn1nc(-c2ccc(Cl)cc2)ccc1=O | -1.8% |
| CCCC1NC(=S)NC(C)=C1C(C)=O (stereo not given) | -1.05% |
| Cc1ccccc1N(C(=O)Cc1cccs1)C(C(=O)NC1CCCCC1)c1cn(C)nc1C (stereo not given) | -1.17% |
| C/C(=N\NC(=O)Cc1ccccc1[N+](=O)[O-])c1cccnc1 | -3.03% |
| CCOC(=O)CCCCCC(=O)Nc1ccc2c(c1)CC(=O)N([C@@H](C)CO)C[C@H](C)[C@@H](CN(C)Cc1ccccc1)O2 | -2.38% |

| Structure (SMILES) | inhibition |
| --- | --- |
| CC(C)(C)c1cc(CN2CCN(CCC#N)CC2)cc(C(C)(C)C)c1O | -0.131% |
| O=C1CN(C(=O)COC(=O)/C=C/c2ccc(F)cc2)c2ccccc2N1 | -0.211% |
| C=C(C)CNC(=S)Nc1ccc(S(=O)(=O)Nc2cnc3ccccc3n2)cc1 | -0.344% |
| NNC(=O)c1nnn(-c2nonc2N)c1CN1CCCC1 | 23.2% |
| N#Cc1c(N2CCCCC2)nc(N)c2c(N)nc(SCC(=O)O)cc12 | 71.9% (active) |
| N#CCc1c(C#N)c(N)nc(N2CCCC2)c1C#N | 5.31% |
| COc1ccccc1CNC(=O)Cn1c(=O)oc2cc(Cl)ccc21 | -2.27% |
| CCN(CC)N=Nc1cccc(NC(C)=O)c1 | 2.05% |
| CCOc1ccc(S(=O)(=O)NCCC(=O)NCC(C)(C)N2CCOCC2)cc1 | -4.12% |
| Cc1ccc2c(c1)N(CC(=O)NCCc1ccc(Cl)cc1)C(=O)c1cccnc1O2 | -2.75% |
| OC(COCC1COc2ccccc2O1)CN1CCN(c2ccc(F)cc2)CC1 (stereo not given) | -3.09% |
| Cc1cccn2c(=O)nc(SCC(=O)NCc3ccccc3Cl)nc12 | -2.07% |
| COC(=O)c1ccc(C23CC4(C2)[C@H](CN(Cc2cccnc2)[C@@H]4c2ccccc2)C3c2ccc(Cl)nc2)cc1 (stereo not given in full) | -1.59% |
| O=C(Nc1ccc(S(=O)(=O)N2CCCCC2)cc1)C1CC(=O)N(c2ccc(F)cc2)C1 (stereo not given) | 0.943% |
| CCOc1ccc(-c2noc(CCC(=O)NC3CCCC3)n2)cc1OC | -2.18% |
| CCCCN(CC)CCNC(=O)c1[nH]c(C)c(C(C)=O)c1C | 1.47% |
| O=C(O)CCCN1C(=O)C2C3c4ccccc4C(c4ccccc43)[C@@H]2C1=O (stereo not given in full) | -1.27% |
| CC(C(=O)N1CCOCC1)N1c2cccc3cccc(c23)S1(=O)=O (stereo not given) | 3.12% |
| O=S(N1CCCCCC1)C12CC3CC(CC(C3)C1)C2 (stereo not given) | -2.72% |
| CC1CCCCC1NC(=O)CCS(=O)(=O)c1cccc2nonc12 (stereo not given) | -1.36% |
